Several values for one entry are separate records, joined by “and”; a condition that tells them apart may be missing. Equal entries are not always repeated. The campaign covered roughly 6,400 compounds. About 610 (9.5%) were called active. The sample holds actives, similar compounds and a random draw of the others, so the mix is not that of the screen. Cut-off read from the data, not from the text of the source: active = activity change below about -70%; inconclusive = no clear call, values can overlap the other calls; inactive = above that. Some structures have more than one record in an assay (separate samples or runs), and their calls can disagree.

This experiment is described as follows: Toxoplasma gondii ME49Luc growth in HeLa cells, luciferase, no IFN-y, primary screen (AID 1259421). The note with it: T. gondii ME49Luc in HeLa, 72 h, stronger effect = lower value, concentration not given here.
Turning to `O=c1cc[nH]c(=O)[nH]1`, the activity change, negative = inhibition is 14.2% (inactive).
Turning to `O=C(O)CCC/C=C\C[C@@H]1[C@@H](/C=C/[C@@H](O)COc2cccc(Cl)c2)[C@H](O)C[C@@H]1O`, the activity change, negative = inhibition is 11.1% (inactive) and 5.18% (inactive) and 11% (inactive).
Take `COC(=O)C1[C@H]2C[C@H]3c4[nH]c5ccccc5c4CCN3C[C@@H]2CC[C@@H]1O` (stereo not given in full): the activity change, negative = inhibition is -3.89% (inactive).
Take `COC(=O)NC(C(=O)N[C@@H](Cc1ccccc1)C(O)CN(Cc1ccc(-c2ccccn2)cc1)NC(=O)C(NC(=O)OC)C(C)(C)C)C(C)(C)C` (stereo not given in full): the activity change, negative = inhibition was -10.1% (inactive).
Take `C=CC(=O)Nc1cc2c(Nc3ccc(F)c(Cl)c3)ncnc2cc1OCCCN1CCOCC1`: the activity change, negative = inhibition is -41.3% (inactive).
Turning to `COC(=O)c1ccccc1NC(=O)c1ccc(F)cc1`, the activity change, negative = inhibition was 31.7% (inactive) and 41.2% (inactive).
For the compound `COC(=O)C(CCCN=C(N)N)NC(=O)CCCc1c(-c2ccccc2)[nH]c2c(F)cc(F)cc12` (stereo not given), the activity change, negative = inhibition is 11.7% (inactive).
Consider `CSc1ccc2c(c1)C(N1CCN(C)CC1)Cc1ccccc1S2` (stereo not given), for which the activity change, negative = inhibition is -82.4% (active) and -87% (active) and -85.3% (active).
Regarding `O=C(Nc1ccc([N+](=O)[O-])cc1Cl)c1cc(Cl)ccc1O`, the activity change, negative = inhibition is -93% (active) and 4.01% (inactive).
As to `CC[C@@H](CO)Nc1nc(NCc2ccccc2)c2ncn(C(C)C)c2n1`, the activity change, negative = inhibition was -3.07% (inactive).
For the compound `CC(=O)O[C@H]1C[C@@H](O)C(C)(C)C2C[C@@H](OC(C)=O)[C@]3(C)C(CC[C@@]4(C)[C@H](c5ccoc5)OC(=O)C5OC543)[C@]21C` (stereo not given in full), the activity change, negative = inhibition was -2.36% (inactive).
For `CC(C)[N+]1(C)C2CCC1CC(OC(=O)C(CO)c1ccccc1)C2` (stereo not given), the activity change, negative = inhibition is 0.0846% (inactive).
Take `COc1cc(N2CCC(N3CCN(C)CC3)CC2)ccc1Nc1ncc(Cl)c(Nc2ccccc2S(=O)(=O)C(C)C)n1`: the activity change, negative = inhibition was -84.8% (active).
As to `CC(=O)Oc1cc2c(c(C)c1OC(C)=O)CC=C1[C@@]2(C)CC[C@@]2(C)C3C[C@](C)(C(=O)O)CC[C@]3(C)CC[C@]12C` (stereo not given in full), the activity change, negative = inhibition was -93.4% (active).
On to `CN1CC[C@@H](NC(=O)Nc2ccc(C#N)cc2)C[C@@H]1c1nc2ccccc2[nH]1`, for which the activity change, negative = inhibition was 7.93% (inactive).
Take `O=C(NC(Cc1c[nH]c2ccccc12)C(=O)O)c1ccc(Cl)cc1` (stereo not given): the activity change, negative = inhibition was 4.2% (inactive).
In the case of `O/N=C/c1cc[n+](COC[n+]2ccc(/C=N/O)cc2)cc1`, the activity change, negative = inhibition was 8.88% (inactive).
Take `O=C(O)C(=O)Nc1cccc(-c2nn[nH]n2)c1`: the activity change, negative = inhibition is 5.48% (inactive).
As for `COc1cc2c(N3CCN(C(=O)Nc4ccc(OC(C)C)cc4)CC3)ncnc2cc1OCCCN1CCCCC1`, the activity change, negative = inhibition was 11% (inactive).
Under `NCC[C@@H](O)C(=O)N[C@@H]1C[C@H](N)[C@@H](O[C@H]2O[C@H](CN)[C@@H](O)[C@H](O)[C@H]2O)[C@H](O)[C@H]1O[C@H]1O[C@H](CO)[C@@H](O)[C@H](N)C1O` (stereo not given in full) stands 22.8% (inactive); under `CC1(C)CC23C(=O)CCC(O)C2(C)CCC13` (stereo not given), 11.7% (inactive); under `Nc1nc(Nc2ccccc2)nc2c1ncn2C1OC(CO)C(O)C1O` (stereo not given), 3.98% (inactive).
For the compound `COc1cc2nc(N3CCCN(C)CC3)nc(NC3CCN(Cc4ccccc4)CC3)c2cc1OC`, the activity change, negative = inhibition is -91.5% (active).
For `CN=C(NC#N)NCCSCc1csc(N=C(N)N)n1`, the activity change, negative = inhibition is 21.3% (inactive) and 9.18% (inactive).
In the case of `CC(C)c1cc(/C=C(\C#N)C(=O)NCCCc2ccccc2)cc(C(C)C)c1O`, the activity change, negative = inhibition is -46.1% (inactive).
Under `Cc1cc(C(C)(C)CC(C)(C)C)ccc1OCCOCC[N+](C)(C)Cc1ccccc1` stands -1.86% (inactive); under `C[C@H](NC(=O)/C(C#N)=C/c1cccc(Br)n1)c1ccccc1`, -73.9% (active).
As to `O=c1[nH]c(=O)n([C@H]2C[C@H](O)[C@@H](CO)O2)cc1Br`, the activity change, negative = inhibition was 12.7% (inactive).
With `COC1C(O)C(CO)OC1n1cnc2c(NC3CCCCC3)ncnc21` (stereo not given), the activity change, negative = inhibition was 10.5% (inactive).
`Clc1ccc(C(Cn2ccnc2)OCc2csc3c(Cl)cccc23)c(Cl)c1` (stereo not given): the activity change, negative = inhibition was -75.6% (active).
Turning to `C[C@@]1(C(=O)Nc2ccc(F)nc2)CCCN1c1nc(Nc2cc(C3CC3)[nH]n2)c2cccn2n1`, the activity change, negative = inhibition was -54.4% (inactive).
`CCCCNC(=O)c1ccc(Cl)cc1O`: the activity change, negative = inhibition was -69.9% (inactive).
On to `C[N+](C)(C)C[C@H](O)CC(=O)O`, for which the activity change, negative = inhibition is 9.13% (inactive).
On to `[Cl][Ru]([Cl])([Cl])[Cl].c1ccc2[nH]ncc2c1.c1ccc2[nH]ncc2c1`, for which the activity change, negative = inhibition was 8% (inactive).
With `O=C(/C=C/c1cccc(S(=O)(=O)Nc2ccccc2)c1)NO`, the activity change, negative = inhibition is -80.9% (active).
Regarding `CNC(=O)c1ccc(-c2cnc3ncc(Cc4ccc5ncccc5c4)n3n2)cc1F`, the activity change, negative = inhibition was -3.07% (inactive).
With `COc1ccc(S(=O)(=O)N2CCCN(S(=O)(=O)c3ccc(OC)c(OC)c3)CC2)cc1OC`, the activity change, negative = inhibition was 0.269% (inactive).
On to `O=C(O)/C=C1\CCCc2ccccc2C1O` (stereo not given), for which the activity change, negative = inhibition was 14% (inactive) and 4.55% (inactive).
For `CN1CCN(c2cccc(Nc3nc4c(-c5ccc(S(C)(=O)=O)cc5)cccn4n3)c2)CC1`, the activity change, negative = inhibition is -0.0052% (inactive).
Regarding `O=C(O)[C@@H]1C[C@H]2C[C@@H](CCc3nn[nH]n3)CC[C@H]2CN1`, the activity change, negative = inhibition was 15.6% (inactive).
For the compound `CCOc1cc(C(=O)Nc2ccc(Cl)c(-c3nc4ccccc4[nH]3)c2)cc(OCC)c1OCC`, the activity change, negative = inhibition is -69.9% (inactive).
In the case of `COc1ccc2c(c1)OCC(Cc1ccc(OC)c(OC(C)=O)c1)C2=O` (stereo not given), the activity change, negative = inhibition is -72% (active).
Consider `CC(C)n1nc(-c2ccc3oc(N)nc3c2)c2c(N)ncnc21`, for which the activity change, negative = inhibition was -74.3% (active).
As for `C/C=N/N(C)C=O`, the activity change, negative = inhibition is 3.01% (inactive).
The same measure for `O=c1c2cc(O)c(O)cc2oc2cc(O)c(C3O[C@H](CO)[C@H](O)[C@@H](O)[C@H]3O)c(O)c12` (stereo not given in full): 3.15% (inactive); for `CNC(=O)c1cccc(NCC(=O)NCCc2ccc(OC)c(OC)c2)c1`: 16.5% (inactive).
In the case of `Cc1cccc(/C=N/Nc2cc(N3CCOCC3)nc(OCCc3ccccn3)n2)c1`, the activity change, negative = inhibition was -83.9% (active).
Under `CN1C(CC(=O)c2ccccc2)CCCC1CC(O)c1ccccc1` (stereo not given) stands 6.13% (inactive) and 6.36% (inactive); under `COC(=O)C(c1ccccc1Cl)N1CCc2sccc2C1` (stereo not given), 6.54% (inactive).
With `S=P(N1CC1)(N1CC1)N1CC1`, the activity change, negative = inhibition was 7.66% (inactive).
Consider `C=C1C[C@]23C[C@@]1(O)CC[C@H]2[C@@]12C=C[C@H](O)[C@](C)(C(=O)O1)[C@H]2[C@@H]3C(=O)O`, for which the activity change, negative = inhibition is 1.78% (inactive).
Under `CCCCCC/C=C\CCCCCCCc1cccc(O)c1C(=O)O` stands 6.32% (inactive); under `CCc1cc(-c2n[nH]c(C)c2-c2ccc3c(c2)OCCO3)c(O)cc1O`, -16.3% (inactive).
In the case of `CN1C[C@@H]2c3ccccc3Oc3ccc(Cl)cc3[C@H]2C1`, the activity change, negative = inhibition is 14.2% (inactive).
For the compound `CC(=O)C(C#N)C(=O)Nc1cc(Br)ccc1Br` (stereo not given), the activity change, negative = inhibition was -2.2% (inactive) and 12.8% (inactive).
In the case of `O=C(c1ccc(/C=C/c2n[nH]c3ccccc23)cc1)N1CCNCC1`, the activity change, negative = inhibition was -59.7% (inactive).
For `O=[N+]([O-])c1nccn1CC(O)CN1CCCCC1` (stereo not given), the activity change, negative = inhibition was -0.914% (inactive).
As to `CCCCCCCCNC(C)C(O)c1ccc(SC(C)C)cc1` (stereo not given), the activity change, negative = inhibition is -84.8% (active) and -78% (active) and 18.5% (inactive).
Consider `NC(=O)C1CC2(NC(=O)NC2=O)c2cc(F)ccc2O1` (stereo not given), for which the activity change, negative = inhibition was 12.6% (inactive).
As to `OCCNCCCOc1cccc(Cl)c1Cl`, the activity change, negative = inhibition was -43.4% (inactive) and 19.3% (inactive).
Regarding `CC(=O)c1cc([N+](=O)[O-])c(Sc2ccc(F)cc2F)s1`, the activity change, negative = inhibition was -85.3% (active).
On to `COc1cccc([C@H](O)C2CCN(CCc3ccc(F)cc3)CC2)c1OC`, for which the activity change, negative = inhibition is 11% (inactive).
Take `COc1cc(N)c(Cl)cc1C(=O)N[C@@H]1CCNCC1OC` (stereo not given in full): the activity change, negative = inhibition is 8% (inactive).
As to `C[C@H]1[C@H](OC(=O)CCC(=O)O)O[C@@H]2O[C@@]3(C)CC[C@H]4[C@H](C)CC[C@@H]1[C@@]24OO3`, the activity change, negative = inhibition is -80.6% (active).
As to `CCCCc1oc2ccc(NS(C)(=O)=O)cc2c1C(=O)c1ccc(OCCCN(CCCC)CCCC)cc1`, the activity change, negative = inhibition was -83.6% (active).

These data come from PubChem BioAssay AID1259421 (Broad Institute, 2018).
